Structures are written as SMILES. Where “and” joins values, the source holds several entries; their conditions need not be identical. Identical values can stand only once. Screen size: about 16,000 compounds; about 5,100 (32%) were called active. About 25% were inconclusive and are not listed. This is one part of the list. Unmarked numbers belong to inactive results. Calls come from the whole dose curve; as a rule, active = well fitted curve in the direction sought with a large enough effect; inconclusive = small, poorly fitted or top-dose-only effect, or effect the other way; inactive = no such curve, though single readings can be large or run the other way.
% is set by controls: 0 for no effect and ±100 for the full control effect.

This assay deals with Cytochrome P450 3A4 (Homo sapiens) (UniProt P08684). The assay can be described thus: Cytochrome panel assay with activity outcomes. To be noted: recombinant CYP, pro-luciferin dealkylation, luminescence, p450-cyp3a4; series mostly up to 57.1 µM; activity, negative = inhibition: at the top concentration.
Sequence of Cytochrome P450 3A4 (Homo sapiens) (P08684 whole entry, looked up): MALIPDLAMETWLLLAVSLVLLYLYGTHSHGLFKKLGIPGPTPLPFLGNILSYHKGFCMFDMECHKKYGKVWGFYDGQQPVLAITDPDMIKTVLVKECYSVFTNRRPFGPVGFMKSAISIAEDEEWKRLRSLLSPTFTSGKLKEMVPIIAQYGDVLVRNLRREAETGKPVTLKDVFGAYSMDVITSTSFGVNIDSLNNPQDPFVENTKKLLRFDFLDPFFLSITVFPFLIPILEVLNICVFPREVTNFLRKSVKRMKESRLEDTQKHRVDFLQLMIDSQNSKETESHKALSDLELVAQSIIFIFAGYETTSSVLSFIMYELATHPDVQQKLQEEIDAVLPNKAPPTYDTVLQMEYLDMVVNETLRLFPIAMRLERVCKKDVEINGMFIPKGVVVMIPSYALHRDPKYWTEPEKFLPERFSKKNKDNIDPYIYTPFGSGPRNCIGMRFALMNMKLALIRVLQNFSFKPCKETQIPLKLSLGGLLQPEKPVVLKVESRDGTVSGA
Turning to `Cc1cc2ccc(OC(=O)c3ccc(N=C(N)N)cc3)cc2oc1=O`, the “activity, negative = inhibition” value is -27.2% [at 11.4 µM].
Regarding `O=C(O)/C=C1\NC(=O)c2ccccc21`, the “activity, negative = inhibition” value was -4.69%.
On the same count and under the same terms, in the case of `CCS(=O)(=O)N1CCC(C(=O)NCc2ccccc2OC)CC1` it was 4.92% [at 11.4 µM].
The term AC50 denotes the concentration giving half of the maximal activity seen. Turning to `O=C1CC(=O)C(n2cncn2)C(c2cccc(Cl)c2)C1` (configuration not stated), the AC50 was 0.501 µM (active).
With `Cn1c(=O)c2c(nc(N/N=C\c3ccccc3C(=O)O)n2C)n(C)c1=O`, the activity, negative = inhibition was 5.51% [at 11.4 µM].
For `COC(=O)C1(Cc2ccccc2)C2c3cc(C(=O)N4CCCC4)n(Cc4ccc(OC(F)(F)F)cc4)c3CC2CN1C(=O)c1ccccc1` (configuration not stated), the AC50 is 3.16 µM (active).
For `COc1ccc(C(O)c2nccn2Cc2ccccc2)cc1` (configuration not stated), the activity, negative = inhibition was -29.5% [at 11.4 µM].
In the case of `CC(=O)c1cnc2c(C(=O)O)cnn2c1C`, the “activity, negative = inhibition” value was -9.62%.
In the case of `CCOc1cc(CNCCc2ccc(S(N)(=O)=O)cc2)cc(Cl)c1OCc1ccccc1`, the AC50 is 0.447 µM (active).
For `Cc1cc2cc(C)c3nnc(SCC(=O)NCc4ccc5c(c4)OCO5)n3c2cc1C`, the AC50 was 0.562 µM (active).
For `Cc1cc(C)nc(Nc2n[nH]c(COc3ccc4ccccc4c3)n2)n1`, the AC50 is 5.01 µM (active).
As to `COc1cc(CC(=O)O)ccc1O`, the “activity, negative = inhibition” value is 5.61%.
Take `CO/N=C\[C@@H](C)[C@H](OCc1ccccc1)C(C)C`: the activity, negative = inhibition is 12.5% [at 11.4 µM].
As for `CCN(CC(=O)Nc1ccc2c(c1)OCCO2)C(=O)c1cccc(S(=O)(=O)N2CCOCC2)c1`, the activity, negative = inhibition is -20.1% [at 11.4 µM].
On the same count and under the same terms, in the case of `COc1ncc2ncc(=O)n(C3CC3)c2n1` it was -9.36%.
`CS(=O)(=O)N1CCN(c2ccccc2NC(=O)c2ccc(Br)o2)CC1`: the AC50 was 15.8 µM (active).
As for `COC(=O)C/C=C\[C@@H](C)[C@@H](/C=N\O[C@@H](C)c1cn([C@H](CO)Cc2ccccc2)nn1)NS(=O)(=O)c1ccc(C)cc1`, the AC50 was 3.98 µM (active) and 2 µM (active).
Still for that read-out and setting: in the case of `CCCn1nc2cc(C(=O)NCCCCc3ccccc3)ccc2c1OCC` it was 15.8 µM (active).
For `CC(=O)Nc1c2c3c(cccc3n(C)c1=O)C(=O)c1ccccc1-2`, the AC50 is 17.8 µM (active).
Take `COc1ncc2nc(-c3ccccc3)c(=O)n(-c3ccccc3)c2n1`: the “activity, negative = inhibition” value is 2.66%.
`Cc1ccc(C(=O)C(OC(=O)CCC(=O)Nc2cccc(C)c2)c2ccccc2)cc1` (configuration not stated): the AC50 was 25.1 µM (active).
On to `N#C/C(=C\c1ccccc1)c1nc2ncccc2[nH]1`, for which the activity, negative = inhibition is -24% [at 2.29 µM].
On the same count and under the same terms, in the case of `O=C(CCc1ccccc1)NNC(=O)C1CCCCC1` it was -0.205% [at 2.29 µM].
For `Cc1cccc(NC(=O)C2(c3ccc([N+](=O)[O-])cc3)CCCC2)c1`, the activity, negative = inhibition was -2.71% [at 2.29 µM].
For `COc1cc(/C=N\Nc2nc3ccccc3[nH]2)cc(OC)c1OC`, the activity, negative = inhibition is -13.5% [at 2.29 µM].
As to `O=C(c1csnn1)N1CCC2(CC1)CCN(c1ccccc1)CC2`, the “activity, negative = inhibition” value is -4.52%.
Take `CC#CCCCC(=O)Nc1cc(OC)nc(OC)n1`: the AC50 was 14.1 µM (active).
As for `Cc1ccc(OCC(=O)NNC(=O)CCC(=O)Nc2ccc(C)cc2C)cc1`, the “activity, negative = inhibition” value is 2.31%.
Take `COCCCNCCCCOc1c(Cl)cc(C)cc1Br`: the activity, negative = inhibition is -14.4% [at 2.29 µM].
Turning to `CCN(CC(=O)Nc1ccc([N+](=O)[O-])cc1OC)c1ccccc1`, the AC50 was 12.6 µM (active).
Consider `CCNc1ncc2nc(-c3ccc(Cl)cc3)c(=O)n(C3CC3)c2n1`, for which the “activity, negative = inhibition” value is -12.6%.
In the case of `CCC(Sc1nc2n[nH]c(C)c2c(=N)n1-c1cccc(Cl)c1)C(=O)NCCOC` (configuration not stated), the AC50 is 2.82 µM (active).
In the case of `CCCCCCCCCCCCCCCC[N+](C)(C)CCN(Cc1ccc(OC)cc1)c1ncccn1`, the “activity, negative = inhibition” value is -6.72% [at 25.6 µM].
On the same count and under the same terms, in the case of `O=C1c2ccccc2-c2ccc(NC(=O)[C@H]3CCCC[C@@H]3C(=O)O)cc21` it was -29% [at 11.4 µM].
Regarding `O=C1NCCCC1C(=O)Nc1ccccc1C(F)(F)F` (configuration not stated), the “activity, negative = inhibition” value was 23.7%.
Turning to `O=C(NC1CCCC1)C(c1ccc(F)cc1)N(Cc1ccc(F)cc1)C(=O)c1ccn[nH]1` (configuration not stated), the activity, negative = inhibition was -28.2% [at 2.29 µM].
In the case of `COC(=O)[C@]1(C)CCC(c2ccc(C)cc2)=C(CC(=O)O)C1`, the activity, negative = inhibition is -9.37% [at 11.4 µM].
Regarding `CCOC(=O)c1c(C(C)(C)C)oc2ccc(O)cc12`, the “activity, negative = inhibition” value was 24.5%.
Still for that read-out and setting: in the case of `CCOC(=O)c1c(C)oc2c1c(C=NC1CCS(=O)(=O)C1)c(O)c1ccccc12` (configuration not stated) it was -20.9%; in that of `COc1ccc(C(=O)NNC(=S)NC(=O)c2ccco2)cc1`, 9.96% [at 2.29 µM].
`CN(C)S(=O)(=O)Oc1ccccc1C(=O)Nc1cccc(C(F)(F)F)c1`: the AC50 was 11.2 µM (active).
For the compound `CCOC(=O)c1cnc2cc(-c3ccc(C)cc3)nn2c1-c1ccccc1`, the AC50 was 20 µM (active).
On to `N#Cc1cccc(NC(=O)N2CCCC3(CCN(C(=O)c4cccc(F)c4)CC3)C2)c1`, for which the AC50 was 15.8 µM (active).
`C/C(CCN1CCCCc2nc(C)c(C)cc21)=N\O[C@@H](C)CN1CCCCc2nc(C)c(C)cc21`: the AC50 was 3.98 µM (active).
Turning to `Cc1cc(N)c2ccccc2[n+]1CCCCCCCCCCCCCC[n+]1c(C)cc(N)c2ccccc21`, the AC50 was 10 µM (active).
`O=C(c1csnn1)N1CCC2(CC1)CCN(c1ccccn1)CC2`: the “activity, negative = inhibition” value is -21.6%.
`Cc1c(NC(=O)/C=C/C(=O)O)cccc1[N+](=O)[O-]`: the “activity, negative = inhibition” value was -9.55%.
`Cc1cccc[n+]1CC(=O)Nc1ccc([N+](=O)[O-])cc1Cl`: the “activity, negative = inhibition” value was -9.74%.
Consider `O=C(Nc1ccnc(-c2cccnc2)n1)c1ccccc1Cl`, for which the activity, negative = inhibition was 3.82% [at 2.29 µM].
Turning to `NC(=O)C1(NC(=O)[C@@H]2CC3(CC(c4cccc(NC(=O)c5cc([N+](=O)[O-])cc([N+](=O)[O-])c5)c4)=NO3)CN2C(=O)c2ccccc2)CC1` (some centres not stated), the half-maximal activity concentration (AC50) is 3.16 µM (active).
Regarding `CC(=O)C[C@H](c1ccc([N+](=O)[O-])cc1)c1c(O)c2ccccc2oc1=O`, the “activity, negative = inhibition” value was -21.3% [at 25.6 µM].
Same read-out and setting: in the case of `CN(C)C(=O)Oc1cccc([N+](C)(C)C)c1` it was -1.98% [at 25.6 µM].
Turning to `Cn1c(-c2ccc3c(c2)OCO3)cc(=O)c2ccccc21`, the AC50 is 10 µM (active).
`COc1ccc(CNc2nc(-c3c(C)noc3C)nc3ccccc23)c(OC)c1`: the AC50 was 2.51 µM (active).
As to `C[n+]1ccccc1/C=N\O`, the “activity, negative = inhibition” value is -5.16% [at 25.6 µM].
In the case of `COc1cc(C=O)ccc1OCCOCCOc1ccccc1Cl`, the activity, negative = inhibition was -2.53% [at 2.29 µM].
For `O=S(=O)(c1cnccc1N1CCN(/N=C/c2ccccc2)CC1)N1CCCCC1`, the AC50 is 0.891 µM (active).
Still for that read-out and setting: in the case of `COc1ccc(S(=O)(=O)N2CC3CCCN3c3ccc(C(F)(F)F)cc32)cc1` (configuration not stated) it was 1 µM (active).
In the case of `CCC(=O)Nc1ccc(C(=O)OCC(=O)c2ccc(C)c([N+](=O)[O-])c2)cc1`, the half-maximal activity concentration (AC50) was 7.94 µM (active).
As to `COc1ccccc1CNc1ncnc2ccc(-c3ccc(N(C)C)cc3)cc12`, the AC50 was 2 µM (active).
For `COc1cc([C@H](O)C(=O)O)ccc1O`, the “activity, negative = inhibition” value is 5.48%.
Regarding `Cc1cccc(C2NC(=O)c3c(sc(C)c3C)N2)c1O` (configuration not stated), the AC50 was 12.6 µM (active).
In the case of `CCn1cc(C(=O)O)c(=O)c2cnc(N3CCCC3)nc21`, the “activity, negative = inhibition” value is -9.08% [at 25.6 µM].
Consider `c1ccc(-c2nc(NCCCn3ccnc3)c3oc4ccccc4c3n2)cc1`, for which the AC50 was 1 µM (active).
For the compound `COc1ccc(OC)c(C(=O)CN2C(=O)NC(C)(c3ccccc3)C2=O)c1` (configuration not stated), the AC50 was 10 µM (active).
For `CCOc1ccc2[nH]c(=O)c(CN(CCc3ccccc3)C(=O)N3CCCC3)cc2c1`, the AC50 is 3.55 µM (active).
In the case of `CC(=O)N(O)CCCCCNC(=O)CCC(=O)N(O)CCCCCNC(=O)CCC(=O)N(O)CCCCCN`, the activity, negative = inhibition is -17.3% [at 25.6 µM].
In the case of `Cc1cccc(CNc2cc(-c3ccccc3CN(C)C)ncn2)c1`, the AC50 was 15.8 µM (active).
With `Cn1cc(-c2nc3cnc(Oc4ccccc4)nc3n(C)c2=O)c2ccccc21`, the “activity, negative = inhibition” value is 7.05%.
Take `C#CCSc1nc(Cc2ccc(Cl)cc2)nc2ccccc12`: the AC50 is 15.8 µM (active).
Turning to `O=C(NC(=S)Nc1ccc(Br)cn1)c1cncc(Br)c1`, the activity, negative = inhibition was -24.4% [at 2.29 µM].
For the compound `O=C(/C=C\c1ccc2c(c1)OCO2)c1ccc(F)cc1`, the AC50 was 3.16 µM (active).
For the compound `CCn1c(SCC(=O)Nc2sc3c(c2C#N)CCC(C(C)(C)C)C3)nnc1-c1ccco1` (configuration not stated), the “activity, negative = inhibition” value is 7.56%.
Same read-out and setting: in the case of `CCOC(=O)c1c(NC(=S)NC(=O)c2cnn(CC)c2)sc2c1CCC(C)C2` (configuration not stated) it was 22.2%.
`CN1CCc2cc(NC(=O)Nc3cccnc3)ccc21`: the AC50 was 12.6 µM (active).
For the compound `CC(=O)Nc1nonc1NC(=O)c1ccc(C(C)(C)C)cc1`, the activity, negative = inhibition was -6.73% [at 11.4 µM].
Still for that read-out and setting: in the case of `Cc1c(Br)cc(C(=O)NC2CCCCC2)c(C)c1C` it was -5.25% [at 2.29 µM]; in that of `O=C(CP(=O)(c1ccccc1)c1ccccc1)Nn1cnnc1`, -24.8%; in that of `O=C(c1csnn1)N1CCC2(CC1)CN(c1ccccc1)C2`, -13.5%.
With `O=C(Nc1ncc(Cc2ccccc2)s1)C1COc2ccccc2O1` (configuration not stated), the “activity, negative = inhibition” value is -25.2%.
`CCOc1c2ccc(C(=O)NCCCCc3ccccc3)cc2nn1CC`: the activity, negative = inhibition was 18.3% [at 2.29 µM].
Consider `O=C(O)CC/C=C\CC[C@H]1[C@@H](N2CCCCC2)[C@@H](O)C[C@@H]1OCc1ccc(-c2ccccc2)cc1`, for which the “activity, negative = inhibition” value was -4.43%.
As to `NC(=O)c1ccc(NC(=O)C2CCCO2)cc1` (configuration not stated), the “activity, negative = inhibition” value was -11.3%.
As to `CC1CCN(CC(=O)N2c3ccccc3Sc3cc4ccccc4cc32)CC1`, the AC50 is 3.98 µM (active).
For the compound `O=C1CN=C(Nc2ccccc2)N1Cc1cccs1`, the activity, negative = inhibition was -6.15% [at 2.29 µM].
The same measure, in the same setting: in the case of `CCc1ccc(OCC(=O)OC2CCS(=O)(=O)C2)cc1` (configuration not stated) it was 9.21%.
Consider `CCCS(=O)(=O)N1CCCC(C(=O)N2CCOCC2)C1` (configuration not stated), for which the “activity, negative = inhibition” value was 18.5%.

For the origin of these results see PubChem BioAssay AID1851 (National Center for Advancing Translational Sciences (NCATS), 2009).
